Laboratory results reported in PubChem BioAssay AID504834 (National Center for Advancing Translational Sciences (NCATS), 2011).
The whole screen tested about 320,000 compounds, of which about 22,000 (6.9%) were called active. Not shown: some 27% with an inconclusive outcome. The call rests on the fitted dose curve; in most records, active means well fitted inhibition curve with a large enough effect; inconclusive means small, poorly fitted or top-dose-only effect, or another doubt; inactive means no such curve, though single readings can be large or run the other way. Only a selection was taken, and actives are over-represented in it overall.

assay: Primary qHTS for delayed death inhibitors of the malarial parasite plastid, 96 hour incubation; settings: P. falciparum luciferase reporter growth; series mostly up to 28.7 µM; activity change, negative = inhibition: at the top concentration
How it was run: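 Plates of compound plus infected erythrocytes (2% hematocrit, 0.05% parasitemia final) incubate 96 hours, 37 C, 5% CO2. Detection reagent added; reduced luminescence from the parasites' luciferase reporter flags inhibition.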
On the % scale 0 is the no-effect control and ±100 the full control effect; potency means the concentration at half of the fitted maximal effect.

Row | SMILES | activity change, negative = inhibition | Potency
1 | CCN(CCNC(=O)C1=C(C)C(=O)OC12CCC(C)CC2)c1ccccc1 (stereo not given) | -21% (inactive) | 
2 | COC(=O)c1cc(NC(=O)c2ccco2)ccc1N1CCOCC1 | 71.2% (inactive) | 
3 | COc1ccc(CN2CCCC(C(=O)N3CCCCC3)C2)cc1 (stereo not given) | 26.6% (inactive) | 
4 | COc1ccc(C(=O)N2CCN(c3ncccn3)CC2)cc1S(=O)(=O)N1CCOCC1 | 29.3% (inactive) | 
5 | Cn1c2c(c(=O)n(C)c1=O)C(c1cccc(F)c1)C(C#N)=C(N)O2 (stereo not given) | 21.7% (inactive) | 
6 | Cc1cc(OCC(=O)N2CCN(c3ncccn3)CC2)ccc1Cl | 35.5% (inactive) | 
7 | COc1ccccc1N1CCN(C(=O)c2c(-c3c(Cl)cccc3Cl)noc2C)CC1 | 7.48% (inactive) | 
8 | CSc1ccccc1OCc1cc(C(=O)N(C)CCc2c(C)n[nH]c2C)no1 | -0.638% (inactive) | 
9 | Cc1nc(-c2ccc(Cl)cc2)sc1C1(C)CC(c2ccccc2F)=NO1 (stereo not given) | 24.9% (inactive) | 
10 | CCC(CC)c1nnc(NC(=O)C2CCN(C(=O)c3ccco3)CC2)s1 | 12.9% (inactive) | 
11 | O=C(NNC(=O)c1cnccc1C(F)(F)F)c1ccc(Cl)cc1 | 41.6% (inactive) | 
12 | Cc1ccc(C(=O)N/C(=C\c2ccc(F)cc2)C(=O)NCCN2CCOCC2)cc1 |  | 6.57 µM (active)
13 | C/C(=N\Nc1nc(Nc2ccccc2)nc(N2CCOCC2)n1)c1cccs1 | 20.1% (inactive) | 
14 | COC(=O)C1=C(c2ccc3ccccc3c2)C[C@@H]2CC[C@H]1N2C(=O)NCCO | -21.9% (inactive) | 
15 | CC(=O)N/C(=N/c1nc(C)cc(C)n1)Nc1ccc(F)cc1F | 14.6% (inactive) | 
16 | CC(=O)[C@@]12O[C@@H]1C[C@H]1[C@@H]3CC[C@H]4C[C@@H](O)CC[C@]4(C)[C@H]3CC[C@@]12C | -1.74% (inactive) | 
17 | Cc1onc(-c2c(Cl)cccc2Cl)c1C(=O)c1c[nH]c(C(=O)NC2CC2)c1 | -20.4% (inactive) | 
18 | CCOc1cc(C(=O)N2CCc3cc(OC)c(OC)cc3C2)ccc1OC(F)F |  | 5.86 µM (active)
19 | COc1ccccc1NC(=O)CSc1nc2sc(C)c(C)c2c(=O)n1Cc1ccco1 | 19.6% (inactive) | 
20 | O=C(c1cc2ccccc2o1)N1CCN(S(=O)(=O)c2ccc(Cl)s2)CC1 |  | 11.7 µM (active)
21 | CCCCC(=O)Nc1ccc(C(=O)Nc2cc(C(F)(F)F)ccc2Cl)cc1 | -15.4% (inactive) | 
22 | CC(C)C(NC(=O)C1CCC(C(C)(C)C)CC1)C(=O)NCCCN1CCCCC1 (stereo not given) |  | 13.1 µM (active)
23 | O=C(O)[C@@H](S)[C@H](S)C(=O)O |  | 1.69 µM (active)
24 | CCC(=O)Nc1ccc(C(=O)Nc2cccc(OC)c2)cc1 | 25.3% (inactive) | 
25 | CCn1c(SCc2ccc(C)cc2)nnc1-c1nn(-c2ccccc2)ccc1=O |  | 7.38 µM (active)
26 | O=C(Nc1cccc(Cl)c1Cl)c1ccccc1NC(=O)C1CC=CCC1C(=O)O (stereo not given) |  | 14.7 µM (active)
27 | COc1ccc(N(C)C(=O)C2CCN(S(=O)(=O)c3cccc4nsnc34)CC2)cc1 | 43.7% (inactive) | 

Row | SMILES | activity change, negative = inhibition | Potency
28 | CCN(CC(=O)Nc1c(F)cccc1F)C(=O)c1cnc(C)cn1 | 26.6% (inactive) | 
29 | COC(=O)C1(C)NC(c2ccccc2OC)C2C(=O)N(c3ccccc3)C(=O)C21 (stereo not given) | 25.5% (inactive) | 
30 | COc1ccc2oc(=O)cc(-c3cc4ccccc4o3)c2c1 | 19.1% (inactive) | 
31 | CN1C/C(=C/c2cccs2)C(=O)/C(=C\c2cccs2)C1 | -17.4% (inactive) | 
32 | C/C(=C\c1ccco1)CN1CCC(N2CCC(C(=O)N3CCOCC3)CC2)CC1 |  | 5.86 µM (active)
33 | Cc1ccsc1C(=O)NC1CCCCC1C (stereo not given) | 8.49% (inactive) | 
34 | CCc1nnc(NC(=O)CCC(=O)N2CCN(c3cc(C)ccc3C)CC2)s1 | 5.92% (inactive) | 
35 | COc1ccc(N=Nc2c(-c3ccc(OC)cc3)[nH]oc2=O)cc1 | 12.5% (inactive) | 
36 | O=C(CN1CCOCC1)Nc1cc(Cl)ccc1Cl | 70.5% (inactive) | 
37 | CCN(CC(=O)Nc1c(F)cccc1F)C(=O)c1ccc(Sc2nncn2C)c([N+](=O)[O-])c1 | -19.5% (inactive) | 
38 | CC1CCC(CN2CCN=C2N(C)C)CC1 (stereo not given) | 3.19% (inactive) | 
39 | Cc1ccc(Oc2nc(-c3ccccn3)nc3ccccc23)cc1 |  | 5.86 µM (active)
40 | COc1ccccc1NC(=O)CSc1nnc(Cc2cccn2C)n1-c1ccc(F)cc1 | 29.7% (inactive) | 
41 | CCCCCCOc1ccc(OC(=O)c2cccnc2)cc1 | 42.3% (inactive) | 
42 | Cc1ccc(Cl)cc1N1CCN(C(=O)c2cccc3c(=O)c(C)c(-c4ccccc4)oc23)CC1 |  | 2.08 µM (active)
43 | Cc1cc(C)c(NC(=O)c2oc3ccccc3c2COc2ccccc2)c(C)c1 |  | 5.22 µM (active)
44 | Cc1cccc(C(=O)NCCCN(C)CCCNC(=O)c2cccc(C)c2)c1 | 64.7% (inactive) | 
45 | CNC(=O)N1c2ccccc2C=Cc2ccccc21 | -13.3% (inactive) | 
46 | Nc1c(C(=O)NCc2ccccc2)nnn1Cc1cccc(Cl)c1 | -16.3% (inactive) | 
47 | CC1CCCC(NC(=O)c2cc(-c3ccncc3)nc3ccccc23)C1C (stereo not given) | -15.3% (inactive) | 
48 | CCN(CC)c1ccc(NC(=O)CN2CCN(c3ccccn3)CC2)cc1 | 33.8% (inactive) | 
49 | COc1cccc(/C=C/C(=O)OCC(=O)N2CCCc3ccccc32)c1 | -2.45% (inactive) | 
50 | COc1ccc(C(=O)Nc2ccc(C(=O)NCC3CCCO3)cc2)c(OC)c1OC (stereo not given) | -8.54% (inactive) | 
51 | Cc1cccc(-n2ncc(Cl)c(Cl)c2=O)c1 | -4.47% (inactive) | 
52 | CN(C)S(=O)(=O)c1ccc(N2CCCC2)c(C(=O)Nc2ccc(Br)cc2F)c1 |  | 8.28 µM (active)
53 | Cc1onc(-c2c(Cl)cccc2Cl)c1C(=O)NNC(=O)c1c(-c2c(Cl)cccc2Cl)noc1C |  | 8.28 µM (active)
54 | COc1cc2c(cc1NC(=O)COC(=O)/C=C/c1ccccc1)oc1ccccc12 | 49.8% (inactive) | 

Row | SMILES | activity change, negative = inhibition | Potency
55 | COc1cc(F)c(C2=CC(=O)CC(C)(C)C2)cc1F | 19.7% (inactive) | 
56 | Nc1nonc1-n1nnc(C(=O)N/N=C/c2ccc(Cl)cc2)c1-c1ccc2c(c1)OCO2 |  | 0.0657 µM (active)
57 | Cc1cccc(C)c1NC(=O)CSc1nc2c([nH]1)c(=O)n(C)c(=O)n2C | -3.18% (inactive) | 
58 | COc1ccc(N2CCN(C(=O)CSc3nc4cc(OC)c(OC)cc4cc3C#N)CC2)cc1 | 79% (inactive) | 
59 | CN(C)C(CNC(=O)c1ccc(OCc2cn3ccccc3n2)cc1)c1ccco1 (stereo not given) | 19.2% (inactive) | 
60 | CCN(CC)CCCNC(=O)COc1ccc2oc3c(c2c1)CCCC3 | -26% (inactive) | 
61 | NS(=O)(=O)c1cccc(NC(=O)CN2CCCc3ccccc32)c1 | 1.97% (inactive) | 
62 | CC(C)CNC(=O)C(=O)NCC(c1ccc2c(c1)OCO2)N1CCOCC1 (stereo not given) | 80.6% (inactive) | 
63 | Cc1ccc(OCCCC(=O)Nc2ccc(S(=O)(=O)Nc3cc(C)nc(C)n3)cc2)cc1 | 2.09% (inactive) | 
64 | COc1ccc2c(c1)C(C)=CC(C)(C)N2C(=O)CNCc1ccc2c(c1)OCO2 | 42.6% (inactive) | 
65 | O=C(Nc1ccc(-c2cscn2)cc1)C1CCCN(Cc2ccc(CO)o2)C1 (stereo not given) | 6.28% (inactive) | 
66 | Cc1cc(/C=N/NC(=O)c2cccnc2)c(C)n1CC(C)C | 33.1% [at 5.75 µM] (inactive) | 
67 | O=S(=O)(NC1CCCCC1N1CCCCC1)c1ccc(Cl)cc1 (stereo not given) | 2.85% (inactive) | 
68 | CN(CC(=O)Nc1ccccc1C(F)(F)F)C(=O)Cc1ccccc1F | 3.57% (inactive) | 
69 | COc1cc(C(c2c(NC(=O)c3ccco3)sc(C)c2C)N2CCOCC2)cc(OC)c1OC (stereo not given) |  | 3.7 µM (active)
70 | COc1ccc(-c2n[nH]c(C)c2-c2ccccc2OC)c(O)c1 |  | 11.7 µM (active)
71 | Cc1ccccc1CCN(CC(=O)NC1CCCCC1)C(=O)c1csnn1 |  | 11.7 µM (active)
72 | CCOc1ccc(-n2c(SCC(=O)NC3CCS(=O)(=O)C3)nnc2-c2cccnc2)cc1 (stereo not given) | 10.7% (inactive) | 
73 | CCc1ccc(NC(=O)Cn2nc(C)c([N+](=O)[O-])c2C)cc1 | 11.4% (inactive) | 
74 | COCCN(C(=O)CC1CCCCC1)c1c(N)n(CC(C)C)c(=O)[nH]c1=O | -19.9% (inactive) | 
75 | Cc1nc(N2CCN(c3ccccn3)CC2)c2c(C)c(C(=O)Nc3ccc(F)cc3)sc2n1 |  | 4.15 µM (active)
76 | Cc1ccc(OCc2cc(C(=O)N(C)CCc3ccccc3)no2)cc1C |  | 13.1 µM (active)
77 | CC(=O)Oc1cc2c(C(=O)NCCN3CCOCC3)c(C)oc2c2ccccc12 | 15.9% (inactive) | 
78 | CC1CCN(C(=O)c2ccc(S(=O)(=O)Cc3cc(F)ccc3F)c([N+](=O)[O-])c2)CC1 |  | 10.4 µM (active)
79 | Nc1nnc(SCC(=O)NCC(=O)Nc2ccc(F)c(F)c2F)s1 | 10.7% (inactive) | 
80 | Cc1ccc(-n2ccc(=O)c(C(=O)O)n2)cc1 | -10.7% (inactive) | 
81 | CCn1c(SCC(=O)Nc2ccc(C)cc2)nc2nc3c(cc2c1=O)CCCC3 |  | 14.7 µM (active)

Row | SMILES | activity change, negative = inhibition | Potency
82 | O=C(CNc1ccccc1N1CCCC1=O)Nc1cc(Cl)ccc1-n1cncn1 | 41.9% (inactive) | 
83 | Cc1cccc(N2CCN(C(=O)c3cnn4c(C(F)F)cc(-c5ccccc5)nc34)CC2)c1C | -5% (inactive) | 
84 | COc1ccc(C(=O)NC2CC2)cc1OC1CCN(C/C=C/c2ccccc2)CC1 |  | 11.7 µM (active)
85 | CCOC(=O)c1cc(NC(=O)c2cccnc2)cc(C(=O)OCC)c1 | -1.24% (inactive) | 
86 | CSc1ccccc1NC(=O)c1cc(C2CC2)on1 |  | 7.38 µM (active)
87 | O=S(=O)(NCC1CC1)c1ccc(F)c(Cl)c1 | 10.6% (inactive) | 
88 | CCC(C)(C)NC(=O)CN(C(=O)CCC(=O)Nc1nccs1)c1ccc2c(c1)OCO2 | -16.6% (inactive) | 
89 | COc1ccccc1OCc1nnc(SCC(N)=O)n1-c1ccccc1 | -2.43% (inactive) | 
90 | Cc1cccc(OCCC(=O)OCc2csc(CC(=O)Nc3ccccc3C)n2)c1 | -1.27% (inactive) | 
91 | O=C(Nc1ccccc1Cl)Nn1cnnc1 | 22.9% (inactive) | 
92 | COc1ccc(C(=O)CN2C(=O)NC3(CCc4ccccc43)C2=O)c(OC)c1 (stereo not given) | -18.2% (inactive) | 
93 | CCOC(=O)CNc1nc2ccccc2n2c(C)nnc12 | -0.978% (inactive) | 
94 | CC(C)CCN1CCC(C)(NC(=O)c2ccccc2)C1=O (stereo not given) | 56.1% (inactive) | 
95 | Cc1cc(S(=O)(=O)N2CCOCC2)ccc1OCC(=O)Nc1cccc(C(F)(F)F)c1 | 41.3% (inactive) | 
96 | C/C=C/C(=O)OCc1csc(CC(=O)Nc2ccccc2C)n1 | -7.19% (inactive) | 
97 | O=C(COC(=O)c1ccccc1Br)Nc1nnc(-c2ccccc2)o1 | 6.55% (inactive) | 
98 | Cc1ccc(NC(=O)/C(=C\c2ccccc2)NC(=O)c2ccco2)cc1 | 19.5% (inactive) | 
99 | COCCN1C=C2C(=O)C(C)(OC(=O)C3CCCC3)C(=O)C=C2C=C1c1ccsc1 (stereo not given) | 31% (inactive) | 
100 | CC1(C)CC(=O)C=C(Nc2ccccc2)C1 | 0% (inactive) | 
101 | O=C(CCCN1C(=O)CCC1=O)Nc1ccc(Cl)c(C(F)(F)F)c1 |  | 2.08 µM (active)
102 | CN(Cc1cccnc1)C(=O)c1cc(COc2ccc3ncccc3c2)on1 | -0.897% (inactive) | 
103 | O=C(c1ccc2c(c1)OCCO2)C1CCN(S(=O)(=O)c2cccc(F)c2)CC1 | -2.68% (inactive) | 
104 | CCOC(=O)C1CCN(C(=O)Nc2ccc(Cl)cc2)CC1 | -7.09% (inactive) | 
105 | COc1ccc(OCC(=O)NNC(=O)c2ccc(-c3ccccc3)cc2)cc1 | -17.4% (inactive) | 
